In PubChem BioAssay AID651658 (Broad Institute, 2012):
Values joined by “and” are separate entries in the source; they are usually repeats but may differ in a detail not shown here. Equal values may be shown once. In all, about 340,000 compounds went through this assay and about 5,100 (1.5%) were called active. The list comes from a sample in which actives are over-represented; it also holds similar structures and randomly drawn compounds. Unmarked numbers belong to inactive results.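 How the source made its calls: active means mean Tm shift, scaled 0 neutral to 100 positive control, at about 1.3% or above, every replicate too (limit read from the data); inconclusive means no clear call, values can overlap the other calls; inactive means the rest.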

Each molecule was assayed against Fibroblast growth factor 22 (Homo sapiens) (UniProt Q9HCT0) (assay: binders of human FGF22 protein, primary screen, FGF22 synaptogenesis inhibitor project, biophysical, thermal shift, single point (AID 651658)). Settings: recombinant FGF22 thermal shift, SYPRO orange fluorescence; at 9.99 µM; active compounds read high; percent of sucrose octasulfate shift, DMSO zero.
Sequence of Fibroblast growth factor 22 (Homo sapiens) (Q9HCT0 whole entry, looked up): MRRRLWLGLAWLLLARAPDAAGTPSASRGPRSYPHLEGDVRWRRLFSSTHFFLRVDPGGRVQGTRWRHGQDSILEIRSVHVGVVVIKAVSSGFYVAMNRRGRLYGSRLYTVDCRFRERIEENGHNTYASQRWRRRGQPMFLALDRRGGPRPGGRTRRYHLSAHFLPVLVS

SMILES | activity (Tm shift, normalised)
Cc1ccc(CN2CCN(Cc3ccccc3-c3ccco3)CC2CCO)o1 (stereo not given) | 43.4% (active)
COc1ccc(Cc2nnc(SCC(=O)c3cccc([N+](=O)[O-])c3)n2C)cc1 | 0.217%
O=C(CSc1ccc(-c2ccccc2)nn1)NCC1CCCO1 (stereo not given) | -0.177%
CCC(=O)N1C[C@@H](C)[C@@H](OC)CN(C)C(=O)c2ccc(NC(=O)C3CCCCC3)cc2OC[C@H]1C | 0.107%
Cc1nnc(Nc2ccccc2F)s1 | 0.041%
CCN(Cc1ccncc1)C(=O)CCc1ccccc1 | 0.094%
CC(C)[C@@H]1COCn2nncc2CCCC(=O)N1 | -0.193%
Cc1cc(C)cc(NC(=O)CN2C(=O)c3ccccc3C2=O)c1 | -0.094%
COc1cc(NC(=O)c2cccs2)ccc1NC(=O)c1ccccc1Cl | 1.14%
O=S(=O)(ON(c1ccccc1)S(=O)(=O)c1ccccc1)c1ccccc1 | 1.68% (active)
O=C(C[C@H]1CC[C@@H]2[C@H](COC[C@@H](O)CN2C(=O)Nc2ccc(C(F)(F)F)cc2)O1)NCCc1ccncc1 | -0.088%
CCOc1ccc(NC(=O)COc2ccc(C(=O)NC3CCCc4ccccc43)cc2OC)cc1 (stereo not given) | 0.171%
NS(=O)(=O)c1ccccc1NC(=O)c1c(O)c2ccccc2[nH]c1=O | 0.089%
COc1ccc(S(=O)(=O)Nc2ccc3c(c2)CC(=O)N([C@H](C)CO)C[C@H](C)[C@@H](CN(C)C(=O)NC(C)C)O3)cc1 | -0.229%
COc1ccccc1C#Cc1cnc2c(c1)C(=O)N([C@@H](C)CO)C[C@@H](C)[C@@H](CN(C)C(=O)CN(C)C)O2 | -0.154%
O=C(COc1ccc(Br)cc1)OCC(=O)c1ccc[nH]1 | -0.019%
Cc1noc(C)c1NC(=O)N(C)C[C@H]1OCCCC[C@@H](C)Oc2ccc(NC(=O)NC(C)C)cc2C(=O)N([C@H](C)CO)C[C@@H]1C | 0.234%
Cc1ccc(NS(=O)(=O)c2ccc(C(=O)NCCCN3CCOCC3)cc2)cc1 | -0.45%
COc1cccc(NC(=O)C[C@H]2CC[C@@H]3[C@@H](COc4ccc(NC(=O)C5CCOCC5)cc4C(=O)N3C)O2)c1 | 0.326%
COc1ccc2c(c1)CCc1cn3ncc(C#N)c3nc1-2 | -0.072%
CO[C@H](CN(C)C(=O)c1ccc2c(c1)OCO2)[C@H](C)CN([C@@H](C)CO)S(=O)(=O)c1ccc(Cl)cc1 | 0.025%
Cc1ccc(C2=Nc3c(ccc4ccccc34)C(c3ccncc3)=NN2)cc1 | 44% (active)
Cc1ccc(C(=O)Nc2nc3ccc(Cl)cc3s2)o1 | 0.029%
COc1ccc(OCc2n[nH]c(=S)n2N)cc1 | 0.243%
COc1ccc(C(=O)CSc2nnnn2C)c(OC)c1 | 43% (active)
O=C(N/N=C/c1ccc(Cl)c(Cl)c1)c1ccc2nc[nH]c2c1 | 1.65% (active)
COc1cc2nc(CN(C)Cc3ccc(F)cc3)[nH]c(=O)c2cc1OC | -0.106%

SMILES | activity (Tm shift, normalised)
COc1ccc(CNC(=O)C2CCCC2)cc1 | -0.099%
COc1ccc2c3c(n(C)c2c1)[C@H](CO)N(C(=O)NC(C)C)CC31CN(CC2CCCCC2)C1 | -0.103%
O=C(N[C@H]1CC[C@H](CC(=O)N2CCCCC2)O[C@@H]1CO)c1cccc(F)c1 | -0.194% and -0.138%
CN1C(=O)CC(c2ccccc2)C1=O (stereo not given) | 0.006%
O=c1cnnc(Nc2ccccc2F)[nH]1 | 43.4% (active)
O=C(CN1CCOCC1)NC[C@@H]1N[C@@H](CO)[C@@H]1c1ccc(-c2ccccc2)cc1 | 0.456%
COc1ccc(CCNC(=O)c2c(C)nn(-c3ccccc3)c2Cl)cc1 | 0.155%
COc1ccc2c3c(n(C)c2c1)[C@@H](CO)N(C(=O)Nc1ccccc1F)CC31CCN(C(=O)c2ccccc2F)CC1 | -0.032%
COc1cccc(NC(=O)Nc2ccc(F)cc2)c1 | 45.2% (active)
COc1ccc(-c2ccc3c(n2)CCCN3S(=O)(=O)c2ccc(C)cc2)cc1 | 48.4% (active)
N#CCC(=O)NC1CCC(CC2CCC(NC(=O)CC#N)CC2)CC1 (stereo not given) | -0.185%
O=C(Cn1cnc2ccccc21)Nc1ccccc1-c1ccccc1 | 0.098%
COc1cc(C(=O)NCC2(c3ccccc3)CCCC2)ccc1OC(C)C | -0.207%
COc1ccccc1C(=O)Nn1cnnc1 | 0.115%
CCCCNC(=O)N1CCN(S(C)(=O)=O)CC1 | 43% (active)
CCCN1C[C@@H](C)[C@@H](OC)CN(C)C(=O)c2cc(NC(=O)CC(F)(F)F)ccc2OC[C@H]1C | 0.002%
CC(C)CC(=O)Nc1ccc(Cc2ccncc2)cc1 | -0.02%
Cc1ccc(NC(=O)O/N=C/c2cccc([N+](=O)[O-])c2)cc1 | 1.7% (active)
COC(=O)C1=CN(c2c(C)cc(C)cc2C)C(N)=C(C#N)C1c1cccc(F)c1 (stereo not given) | -0.26%
COc1ccc(-c2ccc([C@@H]3[C@@H](CO)N4C(=O)CN(Cc5ccccc5)C[C@@H]34)cc2)cc1 | -0.039%
Cc1ccc(S(=O)(=O)N(C)C[C@@H]2Oc3c(NC(=O)c4nc5ccccc5s4)cccc3C(=O)N([C@H](C)CO)C[C@@H]2C)cc1 | -0.725%
O=[N+]([O-])c1ccc(N2CCN(CC(O)COc3ccccc3)CC2)cc1 (stereo not given) | 43.9% (active)
COc1ccc(S(=O)(=O)Nc2ccc3c(c2)C(=O)N([C@H](C)CO)C[C@@H](C)[C@H](CN(C)C(=O)c2ccncc2)OCCCC[C@@H](C)O3)cc1 | -0.014%
Cc1cc(C)n(-c2ccc3nncn3n2)n1 | 43.4% (active)
CC(C)(C)C(=O)NCCCNc1ccc([N+](=O)[O-])cc1 | 43.5% (active)
O=C(c1ccc(F)cc1)n1cc(C(=S)N2CCOCC2)c2ccccc21 | 43.1% (active)
O=C(CSc1ccccc1F)NC1CCS(=O)(=O)C1 (stereo not given) | 43% (active)

SMILES | activity (Tm shift, normalised)
COc1ccc2c3c([nH]c2c1)[C@H](CO)N(C(=O)C1CCOCC1)CC31CN(S(C)(=O)=O)C1 | -0.085%
O=C(C[C@@H]1C[C@@H]2c3cc(NC(=O)c4ccc5c(c4)OCO5)ccc3O[C@@H]2[C@H](CO)O1)NCCc1ccccc1 | 0.032%
CCCC#Cc1ccc([C@H]2[C@H]3CN(C(=O)Nc4cccc(F)c4)CC(=O)N3[C@H]2CO)cc1 | 0.366%
O=C(COC(=O)Cn1cnc2ccccc21)Nc1cccc2c1C(=O)c1ccccc1C2=O | 0.059%
O=C(COc1ccc([N+](=O)[O-])cc1)Nc1cccc(C(=O)Nc2ccccc2C(=O)O)c1 | 1.4% (active)
O=[N+]([O-])c1ccc(C=NN=Cc2ccc([N+](=O)[O-])cc2)cc1 | 0%
CC(=O)N1[C@@H](CO)[C@@H](c2ccc(C3=CCCC3)cc2)C12CN(C(=O)C1CC1)C2 | -0.078%
CN(C)C(=O)C[C@H]1CC[C@@H](NC(=O)C2CC2)[C@@H](CO)O1 | -0.057%
C[C@H](CO)N1C[C@H](C)[C@H](CN(C)C(=O)Cc2ccccn2)Oc2ncc(-c3cncnc3)cc2C1=O | -0.28%
O=C(Nc1ccccc1F)N1C[C@@H]2[C@H](c3ccccc31)[C@@H](CO)N2C(=O)Nc1ccccc1 | -0.294%
OC[C@H]1[C@H](c2ccc(-c3ccccc3F)cc2)[C@H]2CN(Cc3cncnc3)CCCCN21 | 0.4%
CN1c2ccc(C3=CCCCC3)cc2[C@@H]2[C@@H](CCN2S(=O)(=O)c2ccccc2F)[C@H]1CO | -0.132%
Cc1ccc2c(Cl)c(C(=O)Nc3nn[nH]n3)sc2c1 | -0.027%
CN1C(=O)c2cc(NC(=O)c3ccccc3)ccc2OC[C@H]2O[C@@H](CC(=O)O)CC[C@@H]21 | -0.04%
Cc1ccccc1S(=O)(=O)N[C@H]1CC[C@@H](CCn2cc(Cc3ccccc3)nn2)O[C@H]1CO | -0.039%
COc1ccccc1-c1cnc2c(c1)C(=O)N([C@@H](C)CO)C[C@H](C)[C@H](CN(C)C(=O)c1ccncc1)O2 | 0.396%
COc1ccc(NC(=O)CSc2nc(SC)ns2)c(OC)c1 | 0.019%
O=C(c1cccnc1)N1C[C@H]2[C@@H](c3ccccc31)[C@@H](CO)N2C(=O)Nc1ccccc1F | -0.686%
O=S(=O)(N[C@@H]1CC[C@H](CCn2cc(-c3ccccc3F)nn2)O[C@H]1CO)c1ccc(F)cc1 | 0.086%
CSc1ccc(/C=N/NC(=O)c2cccc(Cl)c2)cc1 | 0.743%
C[C@@H]1CN([C@H](C)CO)C(=O)c2cc(N(C)C)ccc2O[C@@H](C)CCCCO[C@@H]1CN(C)C(=O)CCCN(C)C | -0.859%
O=C(NCC[C@@H]1CC[C@@H](NC(=O)c2ccccc2F)[C@H](CO)O1)c1ccc2c(c1)OCO2 | -0.277%
O=C(CNC1CCCCC1)NCC1(c2ccccc2)CCCC1 | 43% (active)
Cc1ccc(CNC(=O)Cc2cn(C)c3ccccc23)cc1 | -0.058%
O=C(Nc1ccccc1Cl)NC1(C(=O)N2CCOCC2)CCCCC1 | -0.339%
CC(OC(=O)CCCc1c[nH]c2ccccc12)C(=O)Nc1ccc(S(N)(=O)=O)cc1 (stereo not given) | -0.822%
